Here are results for 12 compounds from PubChem BioAssay (NCATS).

The structures appear in SMILES notation. Inconclusive results are not listed. The source made the active and inactive calls. Calls follow the shape of the dose curve; as a rule, active = well fitted inhibition curve with a large enough effect; inconclusive = small, poorly fitted or top-dose-only effect; inactive = flat fitted curve, though single readings scatter.

What all share (assay): qHTS profiling for inhibitors of Plasmodium falciparum proliferation (AID 504749); also: nearly all actives have a fitted effect of over 60% in size
Common to all, as to settings: P. falciparum in erythrocytes, SYBR Green DNA, 72 h; series mostly up to 28.7 µM
On the technique in general: Quantitative high-throughput screening tests each substance at several concentrations.

For one experiment, the system named is CP215. Summed up: (§1)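 Infected RBCs, 0.3% parasitemia/2.5% Hct final; cpd 72 h, 37 C, 5% CO2; lysis buffer with saponin/triton/SYBR Green I, o/n RT dark; FI 485/535; norm. to artemisinin (0.29 uM) and DMSO.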
In a further experiment the test system is CP217. Summed up:
as §1

The subject of the next experiment is CP237. Summed up: as §1
The next experiment relates to CP238. In outline: as §1
A further experiment concerns CP247. Summed up: as §1
In a further experiment the test system is CP250. Summed up:
as §1

The next experiment has as its system CP252. In outline: as §1
For the next experiment, the system named is CP256. Summed up: as §1
Another experiment relates to CP260. Summed up:
as §1

The next experiment has as its system CP262. Summed up: as §1
Potency is read from the fitted curve at half-maximal effect.

Take `Nc1ncnc2nc[nH]c12`: the Potency result in the experiment on CP215, in the experiment with CP217, in the experiment on CP237, with CP238, in the experiment on CP247 and with CP250 was “inactive” each time. In addition, the Potency result with CP252, with CP256, in the experiment with CP260 and with CP262 was “inactive” each time.

As for `O=[N+]([O-])c1ccc(O)c2ncccc12`, the values for the Potency with CP247, with CP252 and with CP262 were 11.2 µM (active), 8.91 µM (active) and 12 µM (active), respectively.

Consider `Nc1c2ccccc2nc2ccccc12`, for which the Potency in the experiment with CP237 is 8.91 µM (active); in the experiment on CP238 it was 10 µM (active); in the experiment on CP247, 10 µM (active); in the experiment with CP252, 10 µM (active); in the experiment with CP256, 11.2 µM (active); with CP260 it was 7.94 µM (active). Further, in the experiment with CP262, the Potency entry is “inactive”.

On to `O=C(Nc1ccc(Cl)cc1)Nc1ccc(Cl)c(Cl)c1`, for which the Potency was 6.75 µM (active) in the experiment on CP215; 2.24 µM (active) with CP217; 2 µM (active) in the experiment on CP237; 3.55 µM (active) with CP238; 3.98 µM (active) in the experiment on CP247; 3.16 µM (active) with CP250. For the same compound, the Potency in the experiment with CP252 is 3.55 µM (active); in the experiment with CP256 it was 2.24 µM (active); with CP260, 2 µM (active); in the experiment on CP262 it was 5.36 µM (active).

For `CN1CCC(Nc2ncc3ncnc(Nc4ccc(F)c(Cl)c4)c3n2)CC1`, the values for the Potency in the experiment on CP217 and in the experiment with CP252 were 11.2 µM (active) and 7.94 µM (active), respectively. The Potency entry in the experiment with CP262 is “inactive”.

With `CCCCCCCCCCCCCCCC[N+](C)(C)Cc1ccccc1`, the Potency in the experiment with CP215 is 9.53 µM (active); with CP217 it was 3.16 µM (active); in the experiment on CP237 it was 3.55 µM (active); in the experiment with CP238 it was 0.891 µM (active); in the experiment with CP247, 2.24 µM (active); in the experiment on CP250, 2.51 µM (active). Besides, the Potency was 3.16 µM (active) with CP252, 3.98 µM (active) in the experiment with CP256, 2 µM (active) with CP260 and 4.78 µM (active) with CP262.

Consider `O=S(=O)(O)c1ccc2nc(-c3ccccc3)[nH]c2c1`, for which the Potency result in the experiment with CP215, in the experiment on CP217, in the experiment on CP237, in the experiment on CP238, in the experiment with CP247 and in the experiment with CP250 was “inactive” throughout. Moreover, the Potency entry in the experiment with CP252, with CP256, with CP260 and in the experiment with CP262 was “inactive” in each case.

Turning to `CCCCCCCCCCCCCC[N+](C)(C)C`, the Potency in the experiment on CP215 was 8.49 µM (active); in the experiment on CP217 it was 8.91 µM (active); in the experiment with CP237 it was 5.01 µM (active); in the experiment with CP238 it was 3.98 µM (active); with CP247, 3.98 µM (active); in the experiment with CP250, 5.62 µM (active). Besides, the Potency in the experiment with CP252 is 7.08 µM (active); in the experiment with CP256, 7.94 µM (active); in the experiment on CP260, 3.98 µM (active); in the experiment on CP262 it was 4.78 µM (active).

`CC(NCCC(c1ccccc1)c1ccccc1)c1ccccc1` (stereo not given): the Potency in the experiment with CP217 was 8.91 µM (active); in the experiment with CP237, 10 µM (active); in the experiment with CP247, 7.94 µM (active); in the experiment with CP252, 10 µM (active); with CP256, 12.6 µM (active); with CP260, 10 µM (active). The Potency entry in the experiment on CP262 was “inactive”.

`CCCCCCCCCCCCCCCC[n+]1ccccc1`: the Potency in the experiment on CP215 is 13.5 µM (active); with CP217, 5.62 µM (active); in the experiment with CP237 it was 7.94 µM (active); with CP238, 7.08 µM (active); in the experiment with CP247, 5.62 µM (active); in the experiment with CP250 it was 6.31 µM (active). The Potency in the experiment with CP252 was 6.31 µM (active); in the experiment on CP256 it was 8.91 µM (active); in the experiment on CP260 it was 3.98 µM (active); in the experiment with CP262, 3.38 µM (active).

Turning to `CN1CCCN(C(c2ccccc2)c2ccc(Cl)cc2)CC1` (stereo not given), the Potency is 14.1 µM (active) in the experiment with CP217; 11.2 µM (active) in the experiment with CP237; 11.2 µM (active) with CP247; 12.6 µM (active) in the experiment with CP250; 10 µM (active) in the experiment on CP256; 10 µM (active) in the experiment with CP260. The Potency result with CP262 was “inactive”.

As for `Nc1ccc2cc3ccc(N)cc3nc2c1`, the Potency with CP237 is 12.6 µM (active); in the experiment with CP260, 8.91 µM (active). The Potency result in the experiment on CP262 is “inactive”.
